Measured values as given in PubChem BioAssay (NCATS).
Values joined by “and” are separate entries in the source; they are usually repeats but may differ in a detail not shown here. Identical values can stand only once. Inconclusive results are not listed. A call without a number means that no potency is given here. Active and inactive are the calls of the source. Unless noted, the call rests on the fitted dose curve; in most records, active means well fitted inhibition curve with a large enough effect; inconclusive means small, poorly fitted or top-dose-only effect; inactive means no such curve, though single readings can be large or run the other way.

Experiments:
[1] = biological target: Aldehyde dehydrogenase, mitochondrial (Homo sapiens) (UniProt P05091); test: qHTS for Inhibitors of the Aldehyde Dehydrogenase Family (ALDH2) Confirmatory screens (AID 2061303; active means well fitted inhibition curve with a large enough effect; title and protocol of this record describe different tests; further: nearly all actives have a fitted effect of over 45% in size; further: potency means the concentration at half of the fitted maximal effect); settings: ALDH inhibition qHTS; series mostly up to 45.4 µM
[2] = qHTS for Inhibitors of the Aldehyde Dehydrogenase Family (ALDH1A2, ALDH1A3, ALDH2, ALDH3A1) (AID 2061307); settings: ALDH inhibition qHTS; series mostly up to 50.3 µM; further: nearly all actives have a fitted effect of over 50% in size; on potency: test system not described further here; potency means the concentration at half of the fitted maximal effect
[3] = biological target: Retinaldehyde dehydrogenase 3 (Homo sapiens) (UniProt P47895); test: qHTS for Inhibitors of the Aldehyde Dehydrogenase Family (ALDH1A3) Confirmatory screens (AID 2061311); settings: ALDH inhibition qHTS; series mostly up to 46 µM; further: nearly all actives have a fitted effect of over 60% in size; further: potency means the concentration at half of the fitted maximal effect
[4] = biological target: Retinal dehydrogenase 2 (Homo sapiens) (UniProt O94788); test: qHTS for Inhibitors of the Aldehyde Dehydrogenase Family (ALDH1A2) Confirmation screens (AID 2061314); settings: ALDH1A2 enzyme inhibition qHTS confirmation; series mostly up to 45.9 µM; further: nearly all actives have a fitted effect of over 65% in size; further: potency means the concentration at half of the fitted maximal effect
[5] = biological target: Retinaldehyde dehydrogenase 3 (Homo sapiens) (UniProt P47895); test: qHTS for Inhibitors of the Aldehyde Dehydrogenase Family (ALDH1A3) Primary screen (AID 2061315); settings: ALDH inhibition qHTS; series mostly up to 56 µM
[6] = biological target: Aldehyde dehydrogenase 1A1 (Homo sapiens) (UniProt P00352); test: qHTS for Inhibitors of the Aldehyde Dehydrogenase Family (ALDH1A1) Confirmatory screens (AID 2061316); settings: ALDH inhibition qHTS; series mostly up to 47.3 µM; further: nearly all actives have a fitted effect of over 65% in size; further: potency means the concentration at half of the fitted maximal effect

Structure (SMILES)	Potency [1]	Potency [2]	Potency [3]	Potency [4]	Potency [5]	Potency [6]
CC(=O)N1CCN(c2ccc(NCc3ccc(-c4ccc(Br)cc4)o3)cc2)CC1	0.142 µM (active)	2.01 µM (active)	25.2 µM (active)	2.52 µM (active)	inactive	5.65 µM (active)
Cc1ccc(-n2c(=O)c3c(cnn3C)n(CC(=O)Nc3ccccc3C)c2=O)cc1	inactive	inactive	22.4 µM (active)	inactive	–	inactive
COc1ccc(S(=O)(=O)Nc2cccc(-c3ccc(N4CCCCCC4)nn3)c2)c(OC)c1	28.2 µM (active)	28.2 µM (active) and 2.51 µM (active)	inactive	inactive	–	inactive
Cc1ccc(OCCn2c(CCNC(=O)c3ccccc3[N+](=O)[O-])nc3ccccc32)cc1	inactive	inactive	inactive	inactive	inactive	–
N#Cc1c(-c2ccc3c(c2)OCO3)no[n+]1[O-]	inactive	1.13 µM (active)	inactive	10.1 µM (active)	inactive	inactive
CCOc1cc(CNc2ccc(C(=O)O)cc2)ccc1OCc1ccccc1	2 µM (active)	inactive	0.199 µM (active)	2.57 µM (active)	–	6.47 µM (active)
Fc1c(-c2ccc3ncnc(NCc4cccs4)c3c2)ccc2c1OCO2	inactive	inactive	inactive	inactive	inactive	inactive
O=C(O)c1cccnc1SC1=NS(=O)(=O)c2ccccc21	inactive	inactive	inactive	31.8 µM (active)	inactive	–
COc1ccc(S(=O)(=O)N2CCN(C(=O)c3ccc([N+](=O)[O-])o3)CC2)cc1	inactive	inactive	inactive	inactive	–	10 µM (active)
